# Most compounds without a hit are left out; they make up all but 9% or so of the library.
# BAZ2B block: blocks human BAZ2B; AlphaScreen BAZ2B-H3K14Ac peptide displacement; Q9UIF8; 360,000 compounds, 4.4% hits; Potency, µM (series often up to 114 µM), inactives show at the top dose activity change, negative = inhibition, most hits filed as inhibitors; also: potency is read from the fitted curve at half-maximal effect; % is scaled to controls: 0 for no effect and ±100 for the full control effect; nearly all actives have a fitted effect of over 60% in size
#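 Complex of BAZ2B and biotin-H3K14Ac (50 nM apiece) forms over 30 min at RT, then faces library compounds up to 110 uM for another 30 min; AlphaScreen beads added, 20 min dark incubation, luminescence read.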
# G9a inh-1: blocks human histone lysine methyltransferase G9a. G9a H3K9 monomethylation, AlphaScreen, 2 h. Q96KQ7. 350,000 compounds, 8.8% hits. Potency, µM (doses to about 102 µM), for the others: at the top dose activity, negative = inhibition, usual class: inhibitors. AID 504332; also: potency is read from the fitted curve at half-maximal effect; % is scaled to controls: 0 for no effect and ±100 for the full control effect; nearly all actives have a fitted effect of over 75% in size
# Target sequence (Q96KQ7 913-1193 limits assumed): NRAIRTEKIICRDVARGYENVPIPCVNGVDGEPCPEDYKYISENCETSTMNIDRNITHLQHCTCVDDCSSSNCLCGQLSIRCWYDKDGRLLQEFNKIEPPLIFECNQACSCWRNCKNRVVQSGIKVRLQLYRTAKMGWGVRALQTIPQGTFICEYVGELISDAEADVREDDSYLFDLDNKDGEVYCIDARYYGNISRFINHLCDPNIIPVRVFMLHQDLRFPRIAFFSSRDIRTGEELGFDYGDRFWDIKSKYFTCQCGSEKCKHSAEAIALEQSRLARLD
#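 AlphaScreen read-out: biotin-H3K9 peptide (500 nM) methylation by 20 nM enzyme with 20 uM SAM, 2 h at room temperature after 15 min compound preincubation; anti-monomethyl H3K9 antibody plus donor/acceptor beads, 10 min dark.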
# 12-LOX inh: inhibitors of human 12S-lipoxygenase ALOX12; P18054; purified 12hLO, xylenol orange hydroperoxide absorbance; Potency, µM (highest dose often 108 µM), inactives show top-dose activity change, negative = inhibition, most hits filed as inhibitors; 580,000 compounds, 1.1% hits; also: potency is read from the fitted curve at half-maximal effect; % is scaled to controls: 0 for no effect and ±100 for the full control effect
#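 Purified human 12hLO at 150 nM in 25 mM Hepes, 0.01% Triton X-100, pH 7.0, preincubated 15 min at room temperature with compound. Reaction started with 40 uM arachidonic acid, 30 min at room temperature. Hydroperoxide measured by Fe-xylenol orange, 573/405 nm absorbance ratio.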
# HP1b binding inh: HP1-beta chromodomain-methylated histone interaction inhibition; P83916; AlphaScreen HP1-beta / biotin-H3K9me3 peptide binding; Potency, µM (doses to about 114 µM), for the others: at the top dose activity change, negative = inhibition, hits mostly inhibitors; 390,000 compounds, 0.56% hits; AID 540317; also: potency is read from the fitted curve at half-maximal effect; nearly all actives have a fitted effect of over 70% in size
# Target sequence (P83916 whole entry, looked up): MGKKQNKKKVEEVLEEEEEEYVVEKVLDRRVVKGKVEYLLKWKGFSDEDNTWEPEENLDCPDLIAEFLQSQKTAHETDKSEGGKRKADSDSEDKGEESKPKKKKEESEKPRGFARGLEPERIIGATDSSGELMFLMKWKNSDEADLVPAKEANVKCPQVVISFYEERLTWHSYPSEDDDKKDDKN
#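 Compound inhibition of the preformed complex between 50 nM HP1-beta and 50 nM biotinylated H3K9me3 peptide was read by AlphaScreen. Buffer was PBS pH 7.4 with 0.01% Tween-20. Incubations ran 30 min at room temperature, with 10 ug/mL donor/acceptor beads.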
# PLK1 PBD inh: PLK1 (human) polo-box domain binding inhibition. P53350. 360,000 compounds, 2.8% hits. AID 720504. Plk1 PBD binding of FITC phosphopeptide, fluorescence polarization. Potency, µM, inactives show max response, negative = inhibition, actives largely listed as inhibitors; also: potency is read from the fitted curve at half-maximal effect; series mostly up to about 57 µM; % is scaled to controls: 0 for no effect and ±100 for the full control effect; nearly all actives have a fitted effect of over 65% in size
# JMJD2A Tudor inh: blocks the human JMJD2A Tudor domain; O75164; AlphaScreen JMJD2A-Tudor / H3K4me3 peptide binding; Potency, µM (series often up to 114 µM), for inactives: top-dose activity change, negative = inhibition, most hits filed as inhibitors; 390,000 compounds, 4.4% hits; also: potency is read from the fitted curve at half-maximal effect; % is scaled to controls: 0 for no effect and ±100 for the full control effect; nearly all actives have a fitted effect of over 50% in size
# JMJD2E confirm: confirmation of inhibitors of human JMJD2E demethylase; shares compounds with JMJD2A Tudor inh; Recombinant JMJD2E, FDH-coupled NADH fluorescence (FDH is formaldehyde dehydrogenase); Potency, µM (titrated, usually from 56.8 µM), for inactives: at the top dose activity change, negative = inhibition, hits mostly inhibitors; 140 compounds, 93% hits; AID 2677
# FDH inh: FDH (Pseudomonas putida) inhibition counter-screen; 140 compounds, 10% hits; shares compounds with JMJD2A Tudor inh; FDH enzyme assay, NADH fluorescence kinetic; Potency, µM (series often up to 56.7 µM), without a hit: top-dose activity, negative = inhibition, usual class: inhibitors; AID 2680
# G9a inh-2: inhibits human G9a histone lysine methyltransferase, hit confirmation; shares compounds with JMJD2A Tudor inh; G9a H3K9 monomethylation, AlphaScreen, 2 h; Potency, µM, most hits filed as inhibitors; 370 compounds, 89% hits; AID 588344; also: potency is read from the fitted curve at half-maximal effect; nearly all actives have a fitted effect of over 65% in size
# RGS4 inh: inhibits human RGS4, hit validation; shares compounds with JMJD2A Tudor inh; RGS4 GAP activity, Transcreener GDP fluorescence polarization; Potency, µM, hits mostly inhibitors; 25 compounds, 80% hits; AID 602388
# Target sequence (P49798 whole entry, looked up): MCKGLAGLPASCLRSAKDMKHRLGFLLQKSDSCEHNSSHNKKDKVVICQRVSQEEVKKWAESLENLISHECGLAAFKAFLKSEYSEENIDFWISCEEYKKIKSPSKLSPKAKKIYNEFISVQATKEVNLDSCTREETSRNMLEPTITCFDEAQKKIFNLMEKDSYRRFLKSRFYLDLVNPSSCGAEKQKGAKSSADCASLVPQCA
# * = called active by the depositor; ? = inconclusive; . = no result shown; [ ] = another dose, or the depositor's remark. Calls follow the shape of the dose curve; as a rule, active = well fitted curve in the direction sought with a large enough effect; inconclusive = small, poorly fitted or top-dose-only effect, or another doubt; inactive = no such curve, though single readings can be large; an effect the other way counts as inactive or inconclusive.
SMILES,BAZ2B block,G9a inh-1,12-LOX inh,HP1b binding inh,PLK1 PBD inh,JMJD2A Tudor inh,G9a inh-2,others
CC(OC(=O)c1cccc(S(=O)(=O)N2CCOCC2)c1)C(=O)NC1CCCCC1C (stereo not drawn),24%,?,0%,50%,3%,-1%,35*,
Cc1cccc(Nc2ccc(NCc3ccccc3)nn2)c1,-29%,16%[59 µM],5%,17%,-4%,-33%,.,
CCOC(=O)c1ccccc1NC(=O)N(Cc1ccc(C)cc1)Cc1cccn1-c1nnc(N2CCCC2=O)s1,-2%,0.79µM*,-21%,43%,.,10%,?,
COc1ccc(Br)cc1CN1CCCCCCC1,50µM*,2.8µM*,?,?,5%,4µM*,13*,
Cc1ccc(S(=O)(=O)Nc2nc(C)c(C(=O)N/N=C/c3ccccc3)s2)cc1,-31%,-6%[59 µM],-28%,7%,-22%,-13%,.,
Cc1cccc(OCc2nnc(SCC(=O)Nc3cccc(C(=O)N4CCOCC4)c3)o2)c1C,-21%,2µM*,?,12%,2%,-9%,5*,
CCOC(=O)N1CCc2c(sc(NCc3ccc(N(C)C)cc3)c2C(=O)Nc2ccc(OC)cc2)C1,22µM*,2.8µM*,?,?,.,14µM*,3.6*,
Cn1nc(C(=O)Nc2ccccc2C(=O)NC2CC2)c2ccccc2c1=O,.,.,-30%,.,.,.,.,
CCN(CC)c1ccc(NC(=O)COC(=O)CCC(=O)c2ccc(F)cc2)cc1,?,1.6µM*,?,-21%,-7%,-35%,1.6*,
CCOC(=O)c1ccccc1NC(=O)Nc1cccc(Cl)c1,.,.,8%,.,.,.,.,
COc1ccccc1CNc1ccc(N2CCCCC2)cc1,13µM*,?,.,32µM*,-22%,32µM*,1.1*,
Cc1ccc(B(O)O)c2cccnc12,.,.,28%,.,.,.,.,
COc1cc2c(NC3CCN(C)CC3)nc(N3CCCN(C)CC3)nc2cc1OCCCCCN,.,.,.,.,.,.,.,RGS4 inh=?
CC(C)c1noc(-c2cn(C3CCN(C(=O)C4(c5ccccc5)CC4)CC3)nn2)n1,.,.,-2%,.,.,.,.,
Oc1ccc(CNc2ccccc2)c2cccnc12,32µM*,1.3µM*,.,?,7.5µM*,79µM*,.,JMJD2E confirm=2µM*;FDH inh=-21%
CN1CCN(c2ccc([N+](=O)[O-])cc2NC(=O)c2ccccc2Cl)CC1,?,-10%[0.501 µM],-20%,8%,-9%,-6%,.,
O=C(O)C1CCCCC1C(=O)Nc1ccccc1Nc1ccccc1 (stereo not drawn),-8%,?,38%,10%,2%,-18%,.,
CCCCNC(=O)C[C@@H]1C[C@@]2(C(=O)OC)CC(C)(C)CC=C2N(Cc2cccc3ccccc23)C1=O,.,.,-26%,.,3%,.,.,
O=C(Sc1nnnn1C1CCCCC1)c1cccs1,?,?,.,.,.,.,0.71*,
c1ccc(-n2nnnc2SCc2cn3ccccc3n2)cc1,?,?,5%,-14%,?,-29%[57.1 µM],28*,
COc1ccc(Cc2nnc(SCC(=O)NC3CCCCC3)n2C)cc1,-1%,?,?,29%,-3%,-3%,10*,
O=C(N/N=C/c1ccncc1)c1ccc(NC(=O)c2ccc(Cl)cc2)cc1,-33%,?,-14%,26%,-4%,-15%,.,
CCN(CC)c1ccc(NC(=O)c2cc(Cl)ccc2OC)cc1,?,2.5µM*,?,35µM*,-5%,45µM*,1.4*,
CCN(CC)c1ccc(NC(=O)CN2CCN(CC(=O)Nc3ccc(F)cc3)CC2)cc1,?,2.2µM*,-17%,?,1%,?,2.8*,
COC(=O)c1c(NC(=S)NN2CCOCC2)sc2c1CCCC2,-16%,-8%,5%,11%,1%,-8%,.,
SMILES,BAZ2B block,G9a inh-1,12-LOX inh,HP1b binding inh,PLK1 PBD inh,JMJD2A Tudor inh,G9a inh-2,others
CCN(CC)c1ccc(NC(=O)COC(=O)C2CCN(c3ccc(C(F)(F)F)cn3)CC2)cc1,?,1.6µM*,?,?,-10%,16µM*,2.8*,
O=C(/C=C/c1ccccc1)Nc1ccc(N2CCCCC2)cc1,-31%,2.8µM*,-23%,-8%,-3%,-18%,2.2*,
O=C(O)C1C2C=CC(C2)C1C(=O)OCc1ccccc1 (stereo not drawn),-4%,5%[12.7 µM],0%,44%,-20%,5%[57.1 µM],.,
Cc1cn2nc(C(=O)NCCc3cccs3)cc2c(N2CCSCC2)n1,.,.,-5%,.,.,.,.,
CCN(CC)CCOC(=O)c1ccc(NC(=O)c2cn(-c3ccccc3)nc2-c2cccs2)cc1,-32%,-44%,?,2%,-2%,-22%,.,RGS4 inh=21*
CC(C)c1ccc(N2C(=O)CC(Sc3ncn[nH]3)C2=O)cc1 (stereo not drawn),5%,1.3µM*,?,-73%,27µM*,7.1µM*,.,JMJD2E confirm=5.6µM*;FDH inh=0.25µM*
CN(CC(=O)Nc1ccc(N2CCOCC2)cc1)Cc1c(O)ccc2ccccc12,?,0.5µM*,?,-1%,4.7µM*,56µM*,0.25*,
CCCSCCCNC(=O)c1ccccc1NC(=O)C1=CSCCO1,?,?,5%,4%[57 µM],3%,-7%,.,
CCOc1nc(NCCc2ccc(OC)c(OC)c2)nc(N2CCN(c3ccc(OC)cc3)CC2)n1,-24%,?,-7%,35%,-5%,2%,2*,
Cc1ccccc1NCc1ccc(O)c2ncccc12,50µM*,1.1µM*,?,?,3µM*,28µM*,.,JMJD2E confirm=1.4µM*;FDH inh=-13%
COc1cc(C2c3c(-c4cc(C)cc(C)c4O)n[nH]c3C(=O)N2CCCO)cc(OC)c1OC (stereo not drawn),-3%,?,-13%,37%,-19%,-26%,.,
O=S(=O)(c1ccccc1)N1CCN(c2ncccn2)CC1,1%,3%[2.33 µM],13%,49%,-1%,-8%,.,
O=C(Nc1ccc(N2CCCC2)cc1)c1cccc(F)c1,?,?,-8%,?,-11%,50µM*,1.6*,
C=CCn1c(SCC(=O)Nc2ccccc2OC)nnc1-c1ccccn1,?,18%[59 µM],-25%,4%,-14%,?,.,
COC(=O)c1c(-c2cccs2)csc1NC(=O)COc1ccc(C(C)C)cc1,-11%,2.2µM*,-25%,?,.,-24%,8.1*,
